From PubChem BioAssay (NCI)
The panel holds about 83,000 compounds, 20% with a hit somewhere; the sample as a whole holds those more often.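 96-well plates, one dose, 48 hours. Percent growth reported; active if below 10.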 A number with no mark means an inactive call. Active and inactive are the calls of the source.

Each molecule was assayed on SK-MEL-2 melanoma (assay: NCI-60 one-dose screen, 48 h (100 = growth as untreated, 0 = no growth, -100 = all killed)). Conditions: 10 µM unless noted.

SMILES | growth
CCOc1ccc(NC(=O)Nc2cc(C(C)C)ccc2C)cc1 | 68.6%
NS(=O)(=O)c1ccc(-n2nc(-c3ccc(Cl)cc3)ccc2=O)cc1 | 86.1%
COC(OC)C1(c2ccccc2)NC(=O)NC1=O (centres undefined) | 104%
CC1=C[S+](c2ccccc2)c2cccc3cc4ccccc4c1c23 (centres undefined) | -65.2% (active)
O=C(Nc1ccccc1F)Nc1ccccc1Cl | 109%
O=C(C[n+]1ccccc1Cl)c1ccc2c(c1)CCCC2 | 103%
COc1cc(-c2nc3sc(C)cn3c2/C=C2\C(=O)Nc3ccccc32)c(Br)c(OC)c1OC | 74.3%
CC1(C)N=C(N)N=C(N)N1c1cccc(CCCCc2ccccc2)c1 | 7.3% (active)
COc1ccc(/C=C2\CS(=O)(=O)C/C(=C\c3ccc(OC)cc3)C2=O)cc1 | -7.45% (active)
CN1CCN(CC(O)COc2c(Br)c(Br)c(Br)c3c2OC(C)(C)C3)CC1 (centres undefined) | 38.5%
CC1(C)N=C(N)N=C(N)N1c1ccc(OCC(=O)Nc2ccccc2)c(Cl)c1 | 47.5%
COc1ccc2c(c1)nnc1c3cccnc3[nH]c21 | -13.2% (active)
CC(=O)N[C@@H](CNC(=O)c1cc(NC(=O)c2cc(NC(=O)c3cc(NC(=O)c4nccn4C)cn3C)cn2C)cn1C)CC(=O)Nc1cn(C)c(C(=O)Nc2cc(C(=O)Nc3cc(C(=O)Nc4cc(C(=O)NCCCN(C)CCCNC(=O)c5cccc(C(=O)O)c5)n(C)c4)n(C)c3)n(C)c2)n1 | 89.4%
Nc1ccc(S(=O)(=O)Nc2cc(I)cc(I)c2)cc1 | 97.7%
